High-throughput results: PubChem BioAssay, National Center for Advancing Translational Sciences (NCATS)
MARV entry inh: qHTS for inhibitors of binding or entry into cells for Marburg Virus | Marburg virus pseudotyped entry inhibition, cell reporter | Potency, µM (doses to about 37.8 µM), for inactives: top-dose activity change, negative = inhibition, most hits filed as inhibitors | 300,000 tested, 1.8% active | AID 540276, 2011; calls by dose curve; tested in HEK293 cells; note: potency is the fitted concentration of half-maximal effect; % is set by controls: 0 for no effect and ±100 for the full control effect
HCMV antiviral: qHTS Assay for inhibitors of the human cytomegalovirus (HCMV); HFF cells, HCMV-luciferase reporter, 72 h; active compounds read low; activity change, negative = inhibition, % at 57.5 µM; 410,000 tested, 4.5% active; AID 1259415, 2018; in the data active = activity change below about -60%; inconclusive = no clear call, values can overlap the other calls; inactive = above about -39%; note: % is set by controls: 0 for no effect and ±100 for the full control effect
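Two-dose cell screen: HFF monolayers treated with compounds and infected with luciferase-expressing HCMV at 1 PFU/cell, 72 h at 37C, then lysed for luciferase measurement.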
SARS PLpro yeast: qHTS of Yeast-based Assay for SARS-CoV PLP | AID 485353, 2010 | 330,000 tested, 0.19% active | S. cerevisiae expressing SARS-CoV PLpro, growth rescue | Potency, µM (series often up to 32.9 µM), inactives show at the highest dose activity, positive = growth rescue, usual class: activators; calls by dose curve; note: potency is the fitted concentration of half-maximal effect; 0% is about no effect; nearly all actives have a fitted effect of over 55% in size
FMDV inh: High Throughput Screening for Foot and Mouth Disease Virus Antivirals; FMDV antiviral cell-based qHTS; Potency, µM (doses to about 57.9 µM), without a hit: at the top dose activity change, negative = inhibition, actives largely listed as inhibitors; 410,000 tested, 1.2% active; calls by dose curve; tested in HEK293T cells; note: read-out not given here; potency is the fitted concentration of half-maximal effect; % is set by controls: 0 for no effect and ±100 for the full control effect; nearly all actives have a fitted effect of over 45% in size
Lassa entry inh: qHTS for Inhibitors of binding or entry into cells for Lassa Virus; Lassa virus pseudotype entry inhibition, cell reporter; Potency, µM (doses to about 37.9 µM), for the others: at the highest dose activity change, negative = inhibition, most hits filed as inhibitors; 300,000 tested, 1.2% active; calls by dose curve; tested in HEK293 cells; note: potency is the fitted concentration of half-maximal effect; % is set by controls: 0 for no effect and ±100 for the full control effect; nearly all actives have a fitted effect of over 50% in size
HCV inh: qHTS Assay for Inhibitors of Hepatitis C Virus (HCV) | Huh7.5.1 HCVcc-Cre infection, luciferase reporter, 44 h | Potency, µM (highest dose often 41.8 µM), without a hit: at the top dose activity change, negative = inhibition, usual class: inhibitors | 340,000 tested, 3.4% active; active = well fitted inhibition curve with a large enough effect; inconclusive = small, poorly fitted or top-dose-only effect, or another doubt; inactive = no such curve, though single readings can be large or run the other way; note: potency is the fitted concentration of half-maximal effect; % is set by controls: 0 for no effect and ±100 for the full control effect
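Reporter virus HCVcc-Cre (~0.5 moi) infects cells exposed to compound; seeding density 1,000 cells/well with 4 h settling beforehand. Luminescence, 15 sec read, taken 44 h post-infection following a 15 min RT substrate incubation.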
Active calls of the source: *; u = inconclusive; x = not tested or not shown; [ ] = remark or other dose. Hits are enriched below; roughly 8% of the tested compounds scored in any of these assays.

SMILES | MARV entry inh | HCMV antiviral | SARS PLpro yeast | FMDV inh | Lassa entry inh | HCV inh
Cn1ncc(Cl)c1C(=O)N1CCN(c2cccc(Cl)c2)CC1 | u | 9 | -11% | -22% | u | u
Cc1ccc(-c2csc3nc[nH]c(=O)c23)cc1 | -1%[46.1 µM] | u | -7% | -10% | u | -11%
Cc1ccc(N(CC(=O)N2CC(=O)Nc3ccccc32)S(=O)(=O)c2ccc3c(c2)OCCO3)cc1 | 7% | -63* | -19% | 5% | u | 9%
CCN(CC)CCCNc1ncnc2c1cnn2-c1ccc(C)c(C)c1 | x | -30 | x | -2% | u | x
CCOC(=O)C(C(=O)NCCCN1CCOCC1)C1CCCCC1 (stereo unspecified) | -3% | -105* | 12% | -1% | 10% | 23%
CCOC(=O)CCN1C(=O)[C@@H]2[C@H]3[C@H](O)[C@H](O)CC(=NOCc4ccccc4)[C@@H]3CC[C@H]2C1=O | -7%[14.2 µM] | x | x | x | u | x
COc1ccc(NS(=O)(=O)c2cccc(NC(=O)NC3CCCCC3)c2)cc1 | u | -60* | -6% | -17% | 2µM* | u
COc1ccc(C(=O)NCCn2cc(SCc3cccc(F)c3)c3ccccc32)cc1OC | u | u | x | 18µM* | u | x
O=C(/C=C/c1cccc([N+](=O)[O-])c1)Nc1ccccc1N1CCOCC1 | 3% | -61* | 6% | u | -18% | -27%
COc1cc(OC)c(/C=N/NC(=O)c2ccc(NC(C)=O)cc2)cc1Br | u | -22 | 0% | 5% | 11% | -6%
CCN(CC)CCn1c(SCC(=O)Nc2ccc3c(c2)CCC3)nc2ccccc2c1=O | x | -33 | 1% | 6% | x | u
CCn1ncc([C@@H]2C[C@H]3CN(Cc4ccccc4C)C(=O)[C@]34CCCN24)c1C | x | -15 | 1% | -4% | x | 4%
O=C(Nc1cccc(O)c1)c1ccc(S(=O)(=O)N2CCCCCC2)cc1 | u | 18 | 1% | -9% | u | 3%
CC(=O)c1c(C)[nH]c(C(=O)Nc2cccc(S(=O)(=O)N(C)c3ccccc3)c2)c1C | 13µM* | -3 | -6% | -10% | u | 25µM*
O=c1[nH]c2ccccc2n1CCCSCCCn1c(=O)[nH]c2ccccc21 | u | -66* | 9% | 20µM* | u | u
COc1cc(-c2ccc(Cl)cn2)cc2c1OCCN(S(=O)(=O)C[C@]13CC[C@H](CC1=O)C3(C)C)C2 | x | x | x | -3% | x | x
COCCCNC(=O)C1CCN(c2cc(C)nc3c(-c4ccc(Cl)cc4)c(C)nn23)CC1 | 2%[46.1 µM] | -2 | x | -9% | 1%[46.1 µM] | x
COc1ccccc1-c1nn(CCC(=O)Nc2ccc(C)cc2)c2nc(C)cc(C)c12 | 0%[46.1 µM] | 20 | x | -26% | -8%[46.1 µM] | x
CCOC(=O)/C(C#N)=C(/C)c1ccc(OC)cc1 | -7%[46.1 µM] | 14 | -4% | 0% | 1% | 32µM*
Cn1c(=O)[nH]c(=O)c2c1nc(N1CCN(CCO)CC1)n2Cc1ccccc1 | 3%[46.1 µM] | -5 | 5% | -16% | -16%[46.1 µM] | 7%
COc1ccc(N2CCN(c3cc(C)c4ccc(O)cc4n3)CC2)cc1 | x | 5 | 7% | -23% | x | 3%
CC1CCN(c2ccccc2NC(=O)c2cc([N+](=O)[O-])ccc2N2CCOCC2)CC1 | u | -93* | 10% | u | u | u
Nc1c2c(nc3ccc(Br)cc13)N(Cc1ccccc1)CC2 | -35% | -32 | 15% | -10% | -2% | 10µM*
CC(=O)Nc1ccc(NC(=O)CCc2c(C)nc3c(c(C)nn3-c3ccc(C)cc3)c2C)cc1 | -30%[46.1 µM] | 28 | x | -13% | -3%[46.1 µM] | x
O=C1COc2cc(S(=O)(=O)CCC(=O)N3CCN(c4cccc(Cl)c4)CC3)c(Cl)cc2N1 | x | u | x | u | -7%[46.1 µM] | x
SMILES | MARV entry inh | HCMV antiviral | SARS PLpro yeast | FMDV inh | Lassa entry inh | HCV inh
Cc1ccc(-c2nn(-c3ccccc3)cc2CN(Cc2ccccc2)C(=O)c2ccco2)o1 | u | -76* | -1% | 28µM* | u | 10µM*
COC(=O)c1sc2ncccc2c1OCc1ccccc1Cl | -1% | 26 | -3% | -1% | -12% | u
COC1CCC(C2CC(=O)C3=C(CCCC3)O2)CC1 (stereo unspecified) | 44% | x | x | x | x | x
O=C1c2[nH]nc(-c3ccccc3O)c2C(c2ccccc2F)N1Cc1ccco1 (stereo unspecified) | -1% | -20 | -10% | -21% | 5.2µM* | u
CCc1nc(C)cn1S(=O)(=O)c1ccc(Cl)c(Cl)c1OC | u | -75* | x | u | -19%[46.1 µM] | x
O=C(NC1CCCCC1)[C@H](CSCc1ccccc1)N1Cc2ccccc2C1=O | -14% | -60* | -1% | 0% | -3% | -14%
C=CCc1ccc(OCCCCN2CCC(C)CC2)c(OC)c1 | 15µM* | -30 | -22% | -11% | u | u
OC[C@@H]1CN(Cc2ccc(F)cc2)C[C@H](n2cnc3c(Nc4ccccc4)ncnc32)O1 | x | u | x | -1% | x | x
COc1cccc(NC(=O)C2CCN(S(=O)(=O)c3ccc4c(c3)CC(C)N4C(C)=O)CC2)c1 (stereo unspecified) | x | u | -10% | -17% | x | u
CC(=O)C(=Cc1ccc(Cl)cc1)C(=O)c1ccccc1 | x | 36 | x | 28µM* | x | x
COc1cc(/C=N/NC(=O)COc2ccc(Cl)cc2)ccc1OS(=O)(=O)c1ccc(C)cc1 | u | 7 | -8% | -25% | u | 11µM*
COCCNC(=O)Cn1ccc2cc(S(=O)(=O)N3CCCCCC3)ccc21 | x | -35 | 2% | -4% | 9%[46.1 µM] | 5%
O=C(c1cccn1-c1nnc(N2CCCCC2)s1)N1CCN(c2ccc(Cl)cc2)CC1 | x | u | x | -28% | u | x
Cc1cccc(NC(=S)/N=C(\N)Nc2nc(C)c3ccccc3n2)c1 | u | u | u | -9% | u | 4µM*
O=C(NCCCc1ccccc1)[C@@H]1Cc2ccccc2CN1 | u | 27 | 0% | 15% | 10%[46.1 µM] | 7%
O=C(CSc1nnc(Nc2ccccc2F)s1)Nc1cccc(S(=O)(=O)N2CCCCC2)c1 | u | 9 | 1% | u | u | 13µM*
COc1ccc(N(CC(=O)Nc2ccc3c(c2)OCO3)S(=O)(=O)c2ccccc2)c(OC)c1 | 0% | -68* | 4% | 39% | -15% | u
COC(=O)c1sc2ncccc2c1OCc1ccc(Cl)cc1 | 8.2µM* | -31 | -4% | 13% | -9% | -6%
CCOc1ccc(NC(=O)C(=O)NCCCn2ccnc2)cc1 | 4% | -1 | -1% | x | -5% | 1%
CCCCOc1ccc(CNC(=O)C2COc3ccc(OC)cc3C2)cc1 (stereo unspecified) | x | 11 | x | -10% | -23%[46.1 µM] | x
CCOc1ccc(CN2CCc3nc(N4CCN(c5ccccc5OC)CC4)ncc3C2)cc1OC | x | u | x | 20µM* | u | x
CCOC(=O)C1CCCN(C(=O)c2cnn(-c3ncc4c(n3)-c3ccccc3CC4)c2C)C1 (stereo unspecified) | x | x | x | 16% | x | x
CNC(=O)c1cccc(C#Cc2cncnc2Nc2ccc(OCc3cccc(F)c3)c(Cl)c2)c1 | x | x | x | x | 0.79µM* | x
